# In PubChem BioAssay (Tox21):
# “And” between values parts separate entries of the source, which are not always exact repeats. Equal entries are not always repeated. Unmarked numbers belong to inactive results. Records with an inconclusive call do not appear. Entries that show only a call come without a potency. The source made the active and inactive calls. Unless noted, calls come from the whole dose curve; as a rule, active = well fitted curve in the direction sought with a large enough effect in the repeat runs; inconclusive = weak or mixed curves; inactive = no such curve, though single readings can be large; an effect the other way counts as inactive or inconclusive.
# Experiments:
# [1] = qHTS assay for small molecule agonists of the p53 signaling pathway (AID 651631; calls by dose curve; note: nearly all actives have a fitted effect of over 15% in size)
# Outline: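 HCT-116 cells carrying a beta-lactamase reporter under p53 response elements were dosed with compound for 16 h at 37 °C. LiveBLAzer B/G FRET substrate was then added for 2 h at room temperature, and fluorescence intensity was read to detect pathway agonism.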
# [2] = qHTS assay for small molecules that induce genotoxicity in human embryonic kidney cells expressing luciferase-tagged ATAD5 (AID 651632); note: nearly all actives have a fitted effect of over 15% in size
# Outline: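 Genotoxicity read-out via ATAD5-luciferase: HEK293T cells, 16 hr compound incubation at 37C, Amplite detection.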
# [3] = qHTS assay for small molecule agonists of the p53 signaling pathway - cell viability (AID 651633; calls by dose curve;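 note: p53RE-bla HCT reporter cells with a stable beta-lactamase p53 reporter; series mostly up to about 83 µM; nearly all actives have a fitted effect of over 30% in size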)
# Outline: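 Viability counter-read: CellTiter-Glo luminescence (30 min, room temperature) in the same p53RE-bla plates. These plates had been exposed to compounds for 16 h at 37 C.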
# [4] = qHTS assay for small molecule disruptors of the mitochondrial membrane potential - cell viability (AID 720634; calls by dose curve; note: nearly all actives have a fitted effect of over 20% in size; note: potency is the fitted concentration of half-maximal effect)
# Outline: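 Human hepatoma HepG2 cells were treated for 1 hr with test chemicals, then given m-MPI dye and CellTiter-Glo. Cell viability reflects luminescence proportional to cellular ATP.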
# [5] = qHTS assay for small molecule disruptors of the mitochondrial membrane potential (AID 720635); note: potency is the fitted concentration of half-maximal effect
# Outline: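 Mitochondrial membrane potential tracked with Mito-MPS dye, red aggregates (ex 540/em 590 nm) against green monomers (ex 490/em 535 nm). Compound treatment 1 hr at 37C, dye 30 min in HepG2.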
# [6] = qHTS assay to test for compound auto fluorescence at 535 nm (green) in HepG2 cells (AID 720675)
# [7] = qHTS assay to test for compound auto fluorescence at 460 nm (blue) in HEK293 cells (AID 720678)
# Outline: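 After cell attachment (4-5 hr, 37C), compounds were pinned onto HEK293 monolayers in 10% dialyzed FBS medium. The blue channel (405/460 nm) was read following overnight culture. Equivalency was calculated against triamterene.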
# [8] = qHTS assay to test for compound auto fluorescence at 590 nm (red) in HEK293 cells (AID 720679)
# Outline: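 Plates of HEK293 cells (10% dialyzed FBS) are treated with 23 nL compound or DMSO vehicle after a 4-5 hr attachment period, incubated overnight at 37C, and read for red fluorescence at 540/590nm.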
# [9] = qHTS assay to test for compound auto fluorescence at 535 nm (green) in HEK293 cells (AID 720680)
# [10] = qHTS assay to test for compound auto fluorescence at 460 nm (blue) in HEK293 cell free culture (AID 720681)
# Outline: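 Blue fluorescence (Ex 405/Em 460 nm, triamterene-equivalent) was read immediately after pin transfer of compound or DMSO into medium (DMEM, 10% FBS) without cells.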
# [11] = qHTS assay to test for compound auto fluorescence at 535 nm (green) in HEK293 cell free culture (AID 720682)
# Outline: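 Green-label autofluorescence (485 nm excitation, 535 nm emission) measured on compound added to cell-free culture medium (DMEM, 10% FBS). Output is expressed relative to fluorescein.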
# [12] = qHTS assay to test for compound auto fluorescence at 590 nm (red) in HEK293 cell free culture (AID 720683)
# Outline: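 Red-channel autofluorescence of compounds in culture medium (DMEM, 10% FBS), no cells, measured at 540/590 nm. Rose Bengal sodium is the reference fluorophore for equivalence.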
# [13] = qHTS assay to test for compound auto fluorescence at 590 nm (red) in HepG2 cell free culture (AID 720684)
# Outline: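 Plate contents were MEM with 10% FBS plus test compound or DMSO, no cells. Fluorescence was recorded with 540 nm excitation and 590 nm emission.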
# [14] = qHTS assay to test for compound auto fluorescence at 535 nm (green) in HepG2 cell free culture (AID 720686)
# [15] = qHTS assay to test for compound auto fluorescence at 460 nm (blue) in HepG2 cells (AID 720687)
# Outline: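 Blue-channel autofluorescence (Ex/Em 405/460 nm, triamterene-equivalent) was measured after 1 hr compound exposure at 37 C, 5% CO2. Cells were HepG2, plated overnight at 37 C in MEM plus 10% FBS.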
# [16] = qHTS assay to test for compound auto fluorescence at 590 nm (red) in HepG2 cells (AID 720674)
# Outline: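 1 hr compound incubation on HepG2 cells, 37 C, 5% CO2; plate read ex 540 nm / em 590 nm; intensities reported as Rose Bengal sodium equivalents.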
# [17] = qHTS assay to test for compound auto fluorescence at 460 nm (blue) in HepG2 cell free culture (AID 720685)
# Outline: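 Compound (23 nL) or DMSO pinned into cell-free MEM with 10% FBS; blue fluorescence read at 405/460 nm excitation/emission, expressed as auto-fluorescence equivalency to triamterene.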
# [18] = qHTS assay for small molecules that induce genotoxicity in human embryonic kidney cells expressing luciferase-tagged ATAD5 - cell viability (AID 651634; calls by dose curve; note: nearly all actives have a fitted effect of over 25% in size)
# Outline: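 Live-cell protease activity (CellTiter-Fluor, fluorescence) indicates viability. HEK293T cells with luciferase-tagged ATAD5; 15.5 hr compound treatment at 37C.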
# [19] = molecular target: Glucocorticoid receptor (Homo sapiens) (UniProt P04150); test: qHTS assay to identify small molecule agonists of the glucocorticoid receptor (GR) signaling pathway (AID 720691; active = well fitted activation curve with a large enough effect in the signal ratio in the repeat runs, not every such curve was filed as active; the % refers to the signal ratio)
# Glucocorticoid receptor (Homo sapiens), sequence (P04150 whole entry, looked up): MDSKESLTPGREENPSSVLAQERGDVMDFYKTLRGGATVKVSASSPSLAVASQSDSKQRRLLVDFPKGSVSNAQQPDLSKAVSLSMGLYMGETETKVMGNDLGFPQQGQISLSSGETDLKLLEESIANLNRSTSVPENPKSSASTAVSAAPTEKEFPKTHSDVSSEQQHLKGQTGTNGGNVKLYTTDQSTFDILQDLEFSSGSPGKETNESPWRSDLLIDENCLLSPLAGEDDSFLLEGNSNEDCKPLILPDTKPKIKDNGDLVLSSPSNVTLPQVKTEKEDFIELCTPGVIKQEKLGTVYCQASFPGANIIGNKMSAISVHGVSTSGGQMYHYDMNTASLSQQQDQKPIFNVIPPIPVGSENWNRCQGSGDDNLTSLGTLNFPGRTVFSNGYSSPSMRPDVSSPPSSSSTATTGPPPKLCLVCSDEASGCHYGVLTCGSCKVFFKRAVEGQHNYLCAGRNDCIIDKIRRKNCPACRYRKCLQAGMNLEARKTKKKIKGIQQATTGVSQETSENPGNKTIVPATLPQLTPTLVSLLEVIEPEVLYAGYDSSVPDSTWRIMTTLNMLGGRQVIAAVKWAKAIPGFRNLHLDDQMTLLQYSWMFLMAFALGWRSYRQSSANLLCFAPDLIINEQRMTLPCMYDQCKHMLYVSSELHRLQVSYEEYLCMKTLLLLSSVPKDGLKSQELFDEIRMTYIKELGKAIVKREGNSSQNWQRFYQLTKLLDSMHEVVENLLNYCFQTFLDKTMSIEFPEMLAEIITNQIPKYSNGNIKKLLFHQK
# Outline: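 Beta-lactamase reporter activity, read as fluorescence intensity, was measured in GR-bla HeLa cells exposed to compounds for 18 h at 37 C and then loaded with LiveBLAzer B/G FRET substrate for 2 h at room temperature.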
# [20] = molecular target: Glucocorticoid receptor (Homo sapiens) (UniProt P04150); test: qHTS assay to identify small molecule antagonists of the glucocorticoid receptor (GR) signaling pathway (AID 720692; active = well fitted inhibition curve with a large enough effect in the signal ratio in the repeat runs, not every such curve was filed as active; the % refers to the signal ratio; note: potency is the fitted concentration of half-maximal effect)
# Outline: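 Fluorescence from cleaved LiveBLAzer B/G FRET substrate reports GRE-driven beta-lactamase in HeLa cells; compounds are tested against 5 nM dexamethasone (final) over 18 h at 37 C, substrate incubation 2 h at room temperature.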
SMILES,Potency [1],Potency [2],Potency [3],Potency [4],Potency [5],outcome [6],outcome [7],outcome [8],outcome [9],outcome [10],outcome [11],outcome [12],outcome [13],outcome [14],outcome [15],outcome [16],outcome [17],Potency [18],outcome [19],Potency [20]
ClCC(Cl)Cl,inactive,inactive,inactive,inactive,inactive,inactive,inactive,inactive,inactive,inactive,inactive,inactive,inactive,inactive,inactive,,,,,
COc1cccc(C(=O)NN(C(=O)c2cc(C)cc(C)c2)C(C)(C)C)c1C,inactive,inactive,,,,inactive,inactive,inactive,inactive,inactive,inactive,inactive,,inactive,inactive,inactive,inactive,,,
Nc1ccccc1Cl,inactive,inactive,,inactive,inactive,inactive,inactive,inactive,inactive,inactive,inactive,,,inactive,,inactive,,inactive,inactive,inactive
Cc1cnc[nH]1,inactive,inactive,inactive,inactive,,inactive,inactive,inactive,inactive,inactive,inactive,,inactive,inactive,inactive,inactive,inactive,,inactive,inactive
CCNc1nc(NC(C)C)nc(OC)n1,inactive,inactive,,inactive,,inactive,inactive,inactive,inactive,inactive,inactive,inactive,inactive,inactive,inactive,inactive,inactive,inactive,inactive,inactive
CCC/C(=N\OCC)C1=C(O)CC(CC(C)SCC)CC1=O (stereo not drawn),inactive,inactive,,inactive,inactive,inactive,inactive,inactive,inactive,,,inactive,inactive,inactive,inactive,,inactive,inactive,inactive,inactive
COC(=O)c1c(C(F)F)nc(C(F)(F)F)c(C2=NCCS2)c1CC(C)C,inactive,inactive,inactive,,,inactive,inactive,inactive,inactive,inactive,inactive,inactive,inactive,inactive,inactive,inactive,inactive,,,
NC(=S)C(N)=S,inactive,inactive,,inactive,inactive,inactive,inactive,inactive,inactive,,inactive,inactive,inactive,inactive,,,inactive,inactive,,
C[C@H]1CCC[C@H](O)CCCCCc2cc(O)cc(O)c2C(=O)O1,inactive,inactive,,26.6 µM (active),9.44 µM (active) and 6.91 µM (active),inactive,inactive,inactive,inactive,inactive,inactive,inactive,inactive,inactive,inactive,inactive,,,inactive,21.3 µM (active) and 39.2 µM (active)
CCOC(=O)N(C)C(=O)CSP(=S)(OCC)OCC,inactive,inactive,,inactive,,inactive,inactive,inactive,inactive,,inactive,inactive,inactive,inactive,inactive,inactive,,inactive,inactive,inactive
O=C(CCN1CC1)OCC(CO)(COC(=O)CCN1CC1)COC(=O)CCN1CC1,inactive,inactive,,inactive,,inactive,inactive,inactive,inactive,inactive,inactive,inactive,inactive,inactive,inactive,inactive,inactive,inactive,inactive,
CCN(CC)c1nc(C)cc(OP(=S)(OC)OC)n1,inactive,inactive,,,,inactive,inactive,inactive,inactive,inactive,inactive,inactive,inactive,inactive,inactive,inactive,inactive,inactive,inactive,inactive
CCC1(c2ccccc2)C(=O)NC(=O)NC1=O,inactive,inactive,,inactive,,inactive,inactive,inactive,inactive,,inactive,inactive,inactive,inactive,inactive,inactive,inactive,inactive,,
CNNC,inactive,inactive,inactive,inactive,,inactive,inactive,inactive,inactive,inactive,inactive,inactive,inactive,inactive,inactive,inactive,inactive,,inactive,inactive
